Inconclusive results are not listed. Activity calls are given as the source filed them. How the source made its calls, unless noted: active means hit-call score of the fitted dose curve at least 0.9, where 1 is the maximum; inactive means score below 0.9.

This is an account of results in PubChem BioAssay (EPA / NIEHS).

The nature of assay [1]: ACEA_ER_80hr: ACEA Biosciences xCELLigence Real-Time Cell Analysis on Estrogen Receptor Agonism for Proliferation (AID 2282667; active means hit-call score of the fitted dose curve at least 0.9, where 1 is the maximum). Conditions: T47D proliferation, impedance (xCELLigence), 80 h. In short, it runs like this: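 Estrogen-driven proliferation is captured as electrode impedance in T47D cells 80 h after compound addition. Test articles ran at 8 concentrations, 1:4 dilutions from 100 uM final, in two replicate plates.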

Assay [2] is described as follows: APR_HepG2_CellCycleArrest_24hr: Apredica 24-hour HepG2 Assay for Cell Cycle Arrest (AID 2282905).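 Further: cell cycle arrest scored as ratio of 2N to 4N nuclear DNA content.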 Conditions: imaging, actives raise or lower the signal. Put shortly:
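After 24 h exposure at 0.39–200 uM in 0.5% DMSO, fixed cells received Hoechst 33342 staining. Imaging quantified per-nucleus DNA content; gain or loss fitted against DMSO controls.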

Assay [3] is described as follows: APR_HepG2_NuclearSize_24hr: Apredica 24-hour HepG2 Assay for Nuclear Size (AID 2282907). Conditions: high-content imaging, actives raise or lower the signal. In short, it runs like this: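 Nuclear size from Hoechst 33342-stained, formaldehyde-fixed HepG2 nuclei imaged by high-content microscopy, after 24 h dosing at ten concentrations from 0.39 to 200 uM in 0.5% DMSO; gain or loss relative to DMSO baseline.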

Assay [4] can be described thus: APR_HepG2_CellLoss_24hr: Apredica 24-hour HepG2 Assay for Cell Loss (AID 2282908).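 On AC50: fit in both directions so a hit may be cell loss or gain.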 Conditions: high-content imaging. Put shortly:
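Nuclei stained with Hoechst 33342 after formaldehyde fixation (3.7%) were imaged at 20x to count cells. Exposure lasted 24 hr, at ten concentrations from 0.39 to 200 uM in duplicate, with 0.5% v/v DMSO. Fit bidirectional, relative to DMSO.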

Assay [5] is described as follows: APR_HepG2_MicrotubuleCSK_24hr: Apredica 24-hour HepG2 Assay for Microtubule CSK Stabilty (AID 2282909). Conditions: HepG2 microtubule cytoskeleton imaging, actives raise or lower the signal. In short, it runs like this: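 Fixed HepG2 cells were stained for alpha-tubulin and imaged after 24 hr exposure to ten concentrations spanning 0.39–200 uM in 0.5% DMSO. Signal change was fitted in both directions relative to DMSO; taxol was the positive control.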

The nature of assay [6]: APR_HepG2_MitoticArrest_24hr: Apredica 24-hour HepG2 Assay for Mitotic Arrest (AID 2282910). Conditions: high-content imaging, actives raise or lower the signal. In short, it runs like this:
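HepG2, 24 hr dosing, 0.39–200 uM, 0.5% DMSO final. Formaldehyde-fixed, Triton-permeabilised, anti-phospho-histone H3 plus Hoechst. ArrayScan imaging at 20x; bidirectional fit vs DMSO baseline.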

A short description of assay [7]: APR_HepG2_MitoMembPot_24hr: Apredica 24-hour HepG2 Assay for Mitochondrial Membrane Potential (AID 2282911). Conditions: imaging, actives raise or lower the signal. Put shortly:
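Mitochondrial dye uptake (MitoTracker Red CMXRos, 250 nM, 30 min pre-fixation) in HepG2 after 24 hr compound exposure, 0.39–200 uM; ArrayScan images at 20x, activity fitted in both directions relative to DMSO.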

Assay [8] is described as follows: APR_HepG2_MitoMass_24hr: Apredica 24-hour HepG2 Assay for Mitochondrial Mass (AID 2282912). Conditions: high-content imaging, actives raise or lower the signal. In short, it runs like this: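 Endpoint is MitoTracker Red CMXRos (250 nM, 30 min, pre-fixation) intensity from 20x high-content imaging, nuclei located by Hoechst. Human HepG2 cells received ten concentrations from 0.39 to 200 uM in 0.5% DMSO for 24 hr, duplicate wells. Bidirectional fit relative to DMSO.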

A short description of assay [9]: APR_HepG2_p53Act_24hr: Apredica 24-hour HepG2 Assay for p53 Activation (AID 2282913).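 Further: p53 protein immunofluorescence averaged per cell in HepG2 with Hoechst nuclei.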 Conditions: high-content imaging, actives raise or lower the signal. In short, it runs like this:
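Following 24 hr dosing of HepG2 at 0.39–200 uM, the cells undergo formaldehyde fixation, Triton permeabilization and multiplexed antibody labeling that includes p53 (Cy5). Signal from the imaging is referenced to DMSO solvent controls.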

The nature of assay [10]: APR_HepG2_CellCycleArrest_72hr: Apredica 72-hour HepG2 Assay for Cell Cycle Arrest (AID 2282914). Conditions: high-content imaging, actives raise or lower the signal. Put shortly: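 Using multiplexed high-content imaging, HepG2 nuclei stained with Hoechst 33342 (2 ug/mL) were analysed for DNA content after fixation and permeabilization. Treatment lasted 72 hr across 0.39–200 uM in duplicate with final DMSO 0.5% v/v; DMSO served as negative control.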

Assay [11] can be described thus: APR_HepG2_CellLoss_72hr: Apredica 72-hour HepG2 Assay for Cell Loss (AID 2282915). Conditions: high-content imaging. Put shortly:
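HepG2 cells exposed 72 h to compound at 0.39–200 uM (10 concentrations, duplicate) in 0.5% DMSO. Fixed with 3.7% formaldehyde and Hoechst 33342-stained. Imaged at 20x; nuclear count gives cell number, fitted bidirectionally versus DMSO.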

Assay [12] can be described thus: APR_HepG2_P-H2AX_72hr: Apredica 72-hour HepG2 Assay for H2AX Phosphorylation (AID 2282916).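 Further: phospho-histone H2A.x immunostain intensity per cell marking DNA damage.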 Conditions: imaging, actives raise or lower the signal. In short, it runs like this: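 Phospho-histone H2A.x immunofluorescence, multiplexed with Hoechst and c-Jun, quantified by high-content imaging. Compounds applied to HepG2 for 72 h across ten concentrations (0.39–200 uM, 0.5% DMSO), in duplicate; DMSO baseline.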

The nature of assay [13]: APR_HepG2_MitoMembPot_72hr: Apredica 72-hour HepG2 Assay for Mitochondrial Membrane Potential (AID 2282917). Conditions: imaging, actives raise or lower the signal. Put shortly:
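HepG2 cells dosed 72 hr with compound at 0.39–200 uM in duplicate, 0.5% v/v DMSO final. Mitochondria stained with 250 nM MitoTracker Red CMXRos for 30 min before formaldehyde fixation, imaged by high-content fluorescence; bidirectional fit versus DMSO.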

Assay [14] can be described thus: APR_HepG2_MitoticArrest_72hr: Apredica 72-hour HepG2 Assay for Mitotic Arrest (AID 2282918). Conditions: high-content imaging, actives raise or lower the signal. Put shortly:
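Using high-content imaging of fixed HepG2 cells, phospho-histone H3 signal was measured following a 72 hr incubation with ten-point compound dilutions up to 200 uM. DMSO served as the negative control and baseline for bidirectional curve fitting.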

Assay [15] in a line: APR_HepG2_MicrotubuleCSK_72hr: Apredica 72-hour HepG2 Assay for Microtubule CSK Stabilty (AID 2282919). Conditions: HepG2 microtubule cytoskeleton, high-content imaging, actives raise or lower the signal. Put shortly:
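HepG2, 72 hr cmpd exposure, 0.39–200 uM (10 pts, duplicate), 0.5% DMSO. 3.7% formaldehyde fix, 0.5% Triton perm, anti-alpha-tubulin/Cy5 plus Hoechst. HCS fluorescence intensity; bidirectional fit vs DMSO baseline; taxol as positive control.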

Assay [16] can be described thus: APR_HepG2_P-H2AX_24hr: Apredica 24-hour HepG2 Assay for H2AX Phosphorylation (AID 2282920). Conditions: high-content imaging, actives raise or lower the signal. In short, it runs like this:
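Human HepG2 liver cells, treated 24 hr with test chemicals (0.39–200 uM, final DMSO 0.5% v/v), are fixed and co-stained for phospho-H2A.x and c-Jun with Hoechst. Imaged intensity is fitted in both directions against DMSO controls.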

Assay [17] can be described thus: APR_HepG2_StressKinase_72hr: Apredica 72-hour HepG2 Assay for Stress Kinase (AID 2282921). Conditions: HepG2 stress kinase (phospho-c-Jun) imaging, actives raise or lower the signal. In short, it runs like this:
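Stress kinase signal is phospho-c-Jun immunofluorescence (1:500 primary, Cy3 secondary) in fixed, permeabilized human HepG2 cells imaged at 20x. Exposure lasted 72 hr over ten concentrations from 0.39 to 200 uM, 0.5% DMSO, in duplicate. Bidirectional fit versus DMSO.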

The nature of assay [18]: APR_HepG2_StressKinase_24hr: Apredica 24-hour HepG2 Assay for Stress Kinase (AID 2282922). Conditions: HepG2 stress kinase (phospho-c-Jun) imaging, actives raise or lower the signal. Put shortly:
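Read-out: phospho-c-Jun immunofluorescence (Cy3 secondary) quantified by high-content imaging at 20x, nuclei defined by Hoechst 33342. Human HepG2 liver cells dosed 24 hr, 0.39–200 uM, DMSO 0.5% v/v; gain or loss of signal fitted relative to DMSO.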

Assay [19] can be described thus: APR_HepG2_MitoMass_72hr: Apredica 72-hour HepG2 Assay for Mitochondrial Mass (AID 2282924).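 Further: MitoTracker Red CMXRos stain intensity per cell imaged as mitochondrial mass.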 Conditions: high-content imaging, actives raise or lower the signal. Put shortly: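 Read-out: MitoTracker Red fluorescence intensity from automated imaging (20x, six fields per well) in human HepG2 liver cells. Dosing ran 72 hr, 0.39–200 uM, 0.5% DMSO; bidirectional curve fitting versus DMSO baseline.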

A short description of assay [20]: APR_HepG2_NuclearSize_72hr: Apredica 72-hour HepG2 Assay for Nuclear Size (AID 2282925). Conditions: high-content imaging, actives raise or lower the signal. Put shortly:
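Read-out: nuclear diameter from Hoechst 33342 images (ArrayScan, 20x, six fields/well), via cell-cycle image analysis. HepG2 were dosed 0.39–200 uM for 72 hr in 0.5% DMSO. Bidirectional fit relative to DMSO.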

By AC50 is commonly meant the concentration giving half of the maximal activity seen. For the molecule `CCCCN1C(=O)[C@@H]([C@H](O)C2CCCCC2)NC(=O)C12CCN(Cc1ccc(Oc3ccc(C(=O)O)cc3)cc1)CC2`, the molecule was classed as inactive in assay [1], in assay [2], in assay [3], in assay [5], in assay [7] and in [8]. Further, the molecule was called inactive in assay [9], in assay [10], in assay [13], in assay [15], in [18] and in [19]. In [20], the molecule was classed as inactive. Besides, the concentration at half-maximal activity (AC50) in [4] was 48.3 µM (active); in assay [6] it was 59.8 µM (active); in [11], 48.1 µM (active); in [12], 46.4 µM (active); in assay [14] it was 54.3 µM (active); in assay [16] it was 67.8 µM (active). The AC50 in [17] was 39.9 µM (active).

For the molecule `Cn1c(=O)c2[nH]cnc2n(C)c1=O`, the result in assay [1], in assay [2], in assay [4], in assay [5], in [6] and in [7] was inactive. In addition, the result in assay [8], in assay [9], in [10], in assay [11], in [12] and in assay [13] was inactive. The molecule was called inactive in assay [14], in assay [15], in [16], in [17], in [18] and in [19]. Further, the outcome in assay [20] was inactive.

`Nc1ccn([C@@H]2O[C@H](CO)[C@@H](O)[C@@H]2O)c(=O)n1`: the molecule was classed as inactive in assay [1], in [5], in assay [6], in [7], in assay [13] and in [15]. Also, the outcome in assay [17], in assay [18] and in [19] was inactive. The concentration at half-maximal activity (AC50) is 0.0387 µM (active) in assay [2]; 0.149 µM (active) in assay [4]; 0.0391 µM (active) in [8]; 0.0391 µM (active) in assay [11]; 0.202 µM (active) in assay [12]; 0.177 µM (active) in assay [14]. In addition, the concentration at half-maximal activity (AC50) is 0.0979 µM (active) in assay [16] and 0.0394 µM (active) in assay [20].

In the case of `CNC(C)=O`, the call in assay [1], in assay [2], in [3], in assay [4], in assay [5] and in assay [6] was inactive. The outcome in assay [7], in assay [11], in assay [12], in assay [13], in assay [14] and in assay [15] was inactive. Moreover, the molecule was classed as inactive in assay [16], in assay [17], in assay [18], in assay [19] and in assay [20].

Take `CCc1cccc(CC)c1N`: the call in [1], in assay [2], in assay [3], in [4], in assay [5] and in [6] was inactive. Besides, the molecule was called inactive in assay [7], in assay [9], in [10], in [11], in assay [12] and in [13]. The molecule was called inactive in assay [14], in [15], in [16], in [17], in assay [18] and in assay [19]. Also, in [20], the molecule was classed as inactive.

Consider `O=C(O)c1cccc(C[C@@H]2COc3ccc(OCc4nc5cc(F)ccc5s4)cc3[C@@H]2O)c1`, for which the outcome in assay [1], in assay [5], in [7], in [13], in assay [15] and in assay [20] was inactive. Further, the AC50 was 50.1 µM (active) in [2]; 53.9 µM (active) in assay [4]; 93.5 µM (active) in assay [6]; 156 µM (active) in assay [8]; 97.2 µM (active) in assay [9]; 63.7 µM (active) in assay [11]. The AC50 in assay [12] is 97.3 µM (active); in [14], 102 µM (active); in assay [16] it was 105 µM (active); in [17], 66.3 µM (active); in assay [18], 110 µM (active); in assay [19], 178 µM (active).
